40 molecules from PubChem BioAssay AID1751 (National Center for Advancing Translational Sciences (NCATS), 2009) can be followed below.

Where “and” joins values, the source holds several entries; their conditions need not be identical. Equal values may be shown once. Results filed as inconclusive are left out. A number with no mark means an inactive call. Calls of active or inactive are those of the source. The call rests on the fitted dose curve; in most records, active means well fitted activation curve with a large enough effect; inconclusive means small, poorly fitted or top-dose-only effect; inactive means no such curve, though single readings can be large or run the other way.

In this assay the target is Pyruvate kinase PKM (Homo sapiens) (UniProt P14618). The assay is described as follows: Confirmation Concentration-Response Assay for Activators of Human Muscle isoform 2 Pyruvate Kinase. The conditions noted are these: purified hPK-M2, Kinase-Glo ATP luminescence, 1 h; series mostly up to 57.5 µM; activation (negative = inhibition): at the top concentration. An excerpt: NIH Chemical Genomics Center [NCGC] Matthew G. Vander Heiden, M.D., Ph.D. [Harvard Medical School, 77 Avenue Louis Pasteur, Boston, MA 02115] MLPCN Grant: 1 R03 MH085679-01 NCGC Assay Overview: Human pyruvate kinase muscle 2 (hPK-M2) enzyme was supplied as a highly purified (>95% pure) preparation from Harvard Medical School and assayed for its ability to generate ATP from ADP using phosphoenolpyruvate (PEP) as a substrate. ATP generation was detected in a coupled reaction by luciferase-mediated luminescence, an ATP-dependent process. Pyruvate kinase substrates, PEP and ADP, were present in the assay at Km and approximately 10-fold below Km respectively. The enzyme was assayed at an intermediate level of activity to screen for both inhibitors and activators.
Chain of Pyruvate kinase PKM (Homo sapiens) (P14618 whole entry, looked up, canonical isoform): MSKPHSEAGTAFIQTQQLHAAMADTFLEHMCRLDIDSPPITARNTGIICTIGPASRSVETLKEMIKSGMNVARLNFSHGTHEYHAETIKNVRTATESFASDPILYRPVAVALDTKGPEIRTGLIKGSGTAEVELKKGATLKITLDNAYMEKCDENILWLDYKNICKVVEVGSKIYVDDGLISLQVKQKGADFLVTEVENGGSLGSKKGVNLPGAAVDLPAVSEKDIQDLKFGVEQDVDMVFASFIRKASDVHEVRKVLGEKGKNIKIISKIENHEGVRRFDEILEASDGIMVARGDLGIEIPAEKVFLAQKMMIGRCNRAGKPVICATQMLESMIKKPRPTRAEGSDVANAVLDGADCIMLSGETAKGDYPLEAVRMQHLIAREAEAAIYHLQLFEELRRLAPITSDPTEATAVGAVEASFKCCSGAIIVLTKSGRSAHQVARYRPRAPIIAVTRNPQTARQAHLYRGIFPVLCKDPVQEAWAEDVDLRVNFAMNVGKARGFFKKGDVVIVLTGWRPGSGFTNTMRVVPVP
NCGC Assay Protocol Summary: Three uL of substrate mix (at r.t.) in assay buffer (50 mM Imidazole pH7.2, 50 mM KCl, 7 mM MgCl2, 0.01% Tween 20, 0.05% BSA) was dispensed into white solid bottom 1,536 well microtiter plates so that the final concentrations of substrates in the assay were 0.1 mM ADP and 0.5 mM PEP. 23 nL of compound were delivered by a pin tool and 1 uL of enzyme mix (final concentration of 0.1 nM) in assay buffer (4 degree Celsius) was added. Plates were incubated at room temperature for 1 hour. Two uL of detection mix (Kinase-Glo, Promega; at 4 degree Celsius protected from light) was added and luminescence read by a ViewLux (Perkin Elmer) at 1 second exposure/plate. Data were normalized to the uninhibited (column 3) and AC100 inhibition (no enzyme in column 2). To monitor activation, the first column contained a titration of the activator, NCGC00031955-03 (16-point 1:2 dilutions in duplicate starting at 57 uM) and the first 16 rows of column 4 contained 57 uM of NCGC00031955-03.
Background: Kinase-Glo reads ATP consumption through a luciferase reaction.
Take `Cc1ccc(Cn2ncc3c4sc(C)cc4n(C)c3c2=O)cc1`: the Potency is 225 nM (active).

For the molecule `O=C1NC(=S)S/C1=C1\Sc2ccccc2N1CCCS(=O)(=O)O`, the “activation (negative = inhibition)” value is -46.2%.

Take `Oc1ccc(-c2nnc(-c3ccc(O)cc3)nn2)cc1`: the “activation (negative = inhibition)” value is -76.3%.

Regarding `Cc1ccc(Cn2ncc3c4sc(C)cc4n(C)c3c2=O)c(C)c1`, the Potency is 56.6 nM (active).

Consider `COc1ccc2nc3sc(C(=O)NCc4cccs4)c(N)c3cc2c1`, for which the “activation (negative = inhibition)” value was -22.2%.

As to `Cc1cc2c(s1)c1cnn(Cc3c(F)cccc3F)c(=O)c1n2C`, the Potency is 25.3 nM (active).

In the case of `COc1cccc(S(=O)(=O)N2CCN(S(=O)(=O)c3ccc4c(c3)OCCO4)CC2)c1`, the Potency was 63.5 nM (active).

For `Cn1c2cc(C=O)sc2c2cnn(Cc3ccccc3F)c(=O)c21`, the Potency is 7.1 nM (active).

With `C[C@H]1CN(S(=O)(=O)c2ccc3c(c2)OCCO3)CCN1S(=O)(=O)c1c(F)cccc1F`, the Potency is 8970 nM (active).

Consider `O=S(=O)(c1ccc2c(c1)OCCO2)N1CCN(S(=O)(=O)c2ccccc2F)CC1`, for which the Potency was 56.6 nM (active).

Consider `N#Cc1cc(-c2ccccc2)cnc1Sc1ccccc1`, for which the “activation (negative = inhibition)” value is -17.8%.

Take `O=C(c1ccc2c(c1)OCCO2)N1CCN(S(=O)(=O)c2c(F)cccc2F)CC1`: the “activation (negative = inhibition)” value is 8.54%.

For `CC(C)N1C(=S)SC(C)(C)C1NO` (stereo not given), the “activation (negative = inhibition)” value is -4.61%.

For `Cn1c2cc(S(C)=O)sc2c2cnn(Cc3ccccc3F)c(=O)c21` (stereo not given), the Potency was 16 nM (active).

`CC(=O)c1cc2c(s1)c1cnn(Cc3ccccc3F)c(=O)c1n2C`: the Potency was 7.1 nM (active).

Take `O=C1CN(S(=O)(=O)c2ccc3c(c2)OCCO3)CCN1S(=O)(=O)c1c(F)cccc1F`: the Potency was 2250 nM (active).

With `O=S(=O)(c1c(F)cccc1F)C1CCN(S(=O)(=O)c2ccc3c(c2)OCCO3)CC1`, the Potency is 201 nM (active).

`O=S(=O)(c1ccc2c(c1)OCO2)N1CCN(S(=O)(=O)c2c(F)cccc2F)CC1`: the Potency was 127 nM (active).

As for `O=S(=O)(c1ccc2c(c1)OCCO2)C1CCN(S(=O)(=O)c2c(F)cccc2F)CC1`, the Potency is 713 nM (active).

For `Cc1cc2c(s1)c1cnn(Cc3cccc(Cl)c3)c(=O)c1n2C`, the Potency is 101 nM (active).

As to `O=S(=O)(c1ccccc1)N1CCN(S(=O)(=O)c2ccc3c(c2)OCCO3)CC1`, the Potency was 160 nM (active).

As for `Cc1cc2c(s1)c1cnn(Cc3ccc(F)cc3F)c(=O)c1n2C`, the Potency is 25.3 nM (active).

`O=S(=O)(c1c(F)cccc1F)N1CCN(S(=O)(=O)c2c(F)cccc2F)CC1`: the Potency was 50.5 nM (active).

`O=S(=O)(/N=C(/Sc1ccccc1)c1ccccc1)c1ccccc1`: the “activation (negative = inhibition)” value is -4.23%.

With `CCOC(=O)CSc1nc2cc(OC)ccc2cc1C#N`, the “activation (negative = inhibition)” value was -13.5%.

Consider `Cc1nc2ccc(S(=O)(=O)N3CCN(S(=O)(=O)c4c(F)cccc4F)CC3)cc2s1`, for which the Potency was 63.5 nM (active).

`Cc1cc2c(s1)c1cnn(Cc3ccc(S(C)(=O)=O)cc3)c(=O)c1n2C`: the Potency is 4500 nM (active).

In the case of `Cc1cc2c(s1)c1cnn(Cc3ccc(C(F)(F)F)cc3)c(=O)c1n2C`, the Potency was 318 nM (active).

Consider `COC(=O)c1cc2c(s1)c1cnn(Cc3ccccc3F)c(=O)c1n2C`, for which the Potency was 39.1 nM (active).

Consider `O=S(=O)(NC1CCC(NS(=O)(=O)c2c(F)cccc2F)CC1)c1ccc2c(c1)OCCO2` (stereo not given), for which the Potency is 1.27 µM (active) and 22.5 µM (active).

With `Cn1c2ccsc2c2ncn(Cc3ccccc3F)c(=O)c21`, the Potency was 17900 nM (active).

Turning to `CCCc1noc(-c2ccc(-c3ccccc3)cc2)n1`, the “activation (negative = inhibition)” value was -42.9%.

On to `Cc1ccc(-c2nnc3ccc(SC(C)C(=O)O)nn23)cc1` (stereo not given), for which the “activation (negative = inhibition)” value was -13%.

As to `Cc1cc2c(s1)c1cnn(Cc3cccc(F)c3F)c(=O)c1n2C`, the Potency is 113 nM (active).

For `O=S(=O)(c1ccc2c(c1)OCCO2)N1CCN(S(=O)(=O)c2c(F)ccc(O)c2F)CC1`, the Potency is 31.8 nM (active).

As to `C[C@@H]1CN(S(=O)(=O)c2ccc3c(c2)OCCO3)CCN1S(=O)(=O)c1c(F)cccc1F`, the Potency is 2530 nM (active).

As to `S=C1NC(c2ccccc2)N2C(=S)NC(c3ccccc3)N12` (stereo not given), the “activation (negative = inhibition)” value is -35.3%.

Take `O=S(=O)(NC1CCN(S(=O)(=O)c2ccc3c(c2)OCCO3)C1)c1c(F)cccc1F` (stereo not given): the Potency is 17900 nM (active).

Take `Cc1cc2[nH]c3c(=O)n(Cc4ccccc4F)ncc3c2s1`: the “activation (negative = inhibition)” value was 28.4%.

As to `Cc1cc2c(s1)c1cnn(Cc3ccc(F)c(F)c3F)c(=O)c1n2C`, the Potency was 713 nM (active).
